Experimental data: PubChem BioAssay
For some assays here: Results with a measured potency or affinity are listed apart. Activity calls are given as the source filed them.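 How the source made its calls, unless noted: active means calcium signal cut by more than 3 SD below the full-agonist control yet still positive, in both repeats and the earlier primary screen; inactive means the rest.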

Key:
[1] = test system: TRPC4 beta (transient receptor potential cation channel C4), mouse; experiment: TRPC4 cation channel opening, retest – cell-based, Fluo4 calcium, HEK293 TRPC4beta/mu-opioid, duplicates, 10 µM, confirmation (AID 2426;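 active means fluorescence ratio normalized to control raised more than 50% in primary screen plus both repeat runs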); details: Fluo4 calcium fluorescence, at 10 µM; hits give high values
[2] = test system: transient receptor potential cation channel C4 beta (TRPC4), mouse; experiment: TRPC4 cation channel opening, second retest – cell-based, second round, Fluo4, HEK293 TRPC4beta/mu-opioid, 1 µM, confirmation (AID 2461;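 active means primary screen active and over 50% activation in each of two duplicate runs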); details: Fluo4 calcium fluorescence, at 1 µM; hits give high values
[3] = test system: TRPC4 (transient receptor potential cation channel C4 beta), mouse; experiment: potentiation of DAMGO EC20 TRPC4 response – cell-based, second round, Fluo-4, HEK293 TRPC4beta/mu-opioid, 1 µM, confirmation (AID 2554;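 active means primary screen hit whose fluorescence ratio, in both repeats, exceeds the weak agonist control mean by 3 SD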); details: DAMGO EC20, Fluo-4 calcium flux, at 1 µM; hits give high values
[4] = test system: TRPC4 beta (transient receptor potential cation channel C4), mouse; experiment: potentiation of DAMGO EC20 TRPC4 response – cell-based, Fluo-4, HEK293 TRPC4beta/mu-opioid, confirmation (AID 2555;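 active means primary screen hit whose calcium fluorescence ratio, in both repeats, exceeds the weak agonist control mean by 3 SD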); details: DAMGO EC20, Fluo-4 calcium flux, at 10 µM; hits give high values
[5] = biological target: Short transient receptor potential channel 4 (Mus musculus) (UniProt Q9QUQ5); experiment: blockers of DAMGO-evoked TRPC4 calcium flux – cell-based, Fluo4, HEK293 TRPC4beta/mu-opioid, confirmation (AID 2636); details: at 10 µM; hits give high values
Chain of Short transient receptor potential channel 4 (Mus musculus) (Q9QUQ5 whole entry, looked up): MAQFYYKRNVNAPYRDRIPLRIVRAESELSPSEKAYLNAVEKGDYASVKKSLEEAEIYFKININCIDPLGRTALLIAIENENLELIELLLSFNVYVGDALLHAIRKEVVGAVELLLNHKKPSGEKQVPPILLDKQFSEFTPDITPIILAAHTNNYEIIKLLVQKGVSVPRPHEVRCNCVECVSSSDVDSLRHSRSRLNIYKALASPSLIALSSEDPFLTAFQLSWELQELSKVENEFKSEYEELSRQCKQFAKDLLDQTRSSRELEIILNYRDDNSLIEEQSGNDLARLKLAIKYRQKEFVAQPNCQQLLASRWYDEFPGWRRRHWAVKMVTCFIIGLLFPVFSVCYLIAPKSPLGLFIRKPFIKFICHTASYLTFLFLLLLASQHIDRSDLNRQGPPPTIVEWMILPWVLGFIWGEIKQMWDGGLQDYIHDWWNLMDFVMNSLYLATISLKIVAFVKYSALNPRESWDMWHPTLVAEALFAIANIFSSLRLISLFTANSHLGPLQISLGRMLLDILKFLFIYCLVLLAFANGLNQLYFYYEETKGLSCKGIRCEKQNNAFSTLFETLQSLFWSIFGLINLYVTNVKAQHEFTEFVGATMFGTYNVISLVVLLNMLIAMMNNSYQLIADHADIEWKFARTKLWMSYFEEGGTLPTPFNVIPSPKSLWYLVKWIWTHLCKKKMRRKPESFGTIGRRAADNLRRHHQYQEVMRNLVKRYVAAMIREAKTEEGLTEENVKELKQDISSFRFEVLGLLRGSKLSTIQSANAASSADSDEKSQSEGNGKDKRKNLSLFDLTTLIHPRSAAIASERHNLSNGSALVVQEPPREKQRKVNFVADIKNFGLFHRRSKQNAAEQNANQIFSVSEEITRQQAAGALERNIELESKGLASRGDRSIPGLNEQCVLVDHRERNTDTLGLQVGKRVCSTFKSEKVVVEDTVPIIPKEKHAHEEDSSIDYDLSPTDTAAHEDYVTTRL

[6] = biological target: Short transient receptor potential channel 4 (Mus musculus) (UniProt Q9QUQ5); experiment: blockers of DAMGO-evoked TRPC4 calcium flux – cell-based, second round, Fluo4, HEK293 TRPC4beta/mu-opioid, 1 µM, confirmation (AID 2637;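 active means calcium signal ratio cut to more than 3 SD under the fully stimulated control mean yet still positive, in both repeats and the primary screen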;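 on inhibition: percent of integrated ratio relative to wells lacking test compound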); details: at 1 µM; hits give high values
[7] = biological target: Short transient receptor potential channel 4 (Mus musculus) (UniProt Q9QUQ5); experiment: calcium entry via TRPC4 opening agents – cell-based, HEK293 TRPC4/mu-opioid, Fluo-4 calcium, dose response (AID 434937;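 active means primary screen activator hit with a dose response curve and TRPC4 channel activation at any tested dose; inactive means no activation, no dose response, or not a primary hit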)
[8] = biological target: Short transient receptor potential channel 4 (Mus musculus) (UniProt Q9QUQ5); experiment: potentiation of DAMGO-evoked TRPC4 calcium signal – cell-based, HEK293 TRPC4/mu-opioid, Fluo-4 calcium, EC20 DAMGO, dose response (AID 434941;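 active means earlier screen potentiator hit that boosts the TRPC4 ion channel at some dose, with a dose response; inactive means no potentiation, no dose response, or not a prior hit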;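 further: calcium entry triggered by an EC20 dose of DAMGO at the co-expressed mu-opioid receptor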)
[9] = biological target: Short transient receptor potential channel 6 (Mus musculus) (UniProt Q61143); experiment: TRPC6 blockade by TRPC4 inhibitor hits – cell-based, HEK293, membrane potential dye, duplicate, selectivity assay for TRPC4 inhibitor project, confirmation (AID 434948;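 active means active in primary screen and both duplicates, each dropping signal beyond three positive-control SD with fluorescence still positive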); details: HEK293 TRPC6, membrane potential dye fluorescence, at 10 µM, stimulated with maximal-effect acetylcholine; hits give high values
Chain of Short transient receptor potential channel 6 (Mus musculus) (Q61143 whole entry, looked up): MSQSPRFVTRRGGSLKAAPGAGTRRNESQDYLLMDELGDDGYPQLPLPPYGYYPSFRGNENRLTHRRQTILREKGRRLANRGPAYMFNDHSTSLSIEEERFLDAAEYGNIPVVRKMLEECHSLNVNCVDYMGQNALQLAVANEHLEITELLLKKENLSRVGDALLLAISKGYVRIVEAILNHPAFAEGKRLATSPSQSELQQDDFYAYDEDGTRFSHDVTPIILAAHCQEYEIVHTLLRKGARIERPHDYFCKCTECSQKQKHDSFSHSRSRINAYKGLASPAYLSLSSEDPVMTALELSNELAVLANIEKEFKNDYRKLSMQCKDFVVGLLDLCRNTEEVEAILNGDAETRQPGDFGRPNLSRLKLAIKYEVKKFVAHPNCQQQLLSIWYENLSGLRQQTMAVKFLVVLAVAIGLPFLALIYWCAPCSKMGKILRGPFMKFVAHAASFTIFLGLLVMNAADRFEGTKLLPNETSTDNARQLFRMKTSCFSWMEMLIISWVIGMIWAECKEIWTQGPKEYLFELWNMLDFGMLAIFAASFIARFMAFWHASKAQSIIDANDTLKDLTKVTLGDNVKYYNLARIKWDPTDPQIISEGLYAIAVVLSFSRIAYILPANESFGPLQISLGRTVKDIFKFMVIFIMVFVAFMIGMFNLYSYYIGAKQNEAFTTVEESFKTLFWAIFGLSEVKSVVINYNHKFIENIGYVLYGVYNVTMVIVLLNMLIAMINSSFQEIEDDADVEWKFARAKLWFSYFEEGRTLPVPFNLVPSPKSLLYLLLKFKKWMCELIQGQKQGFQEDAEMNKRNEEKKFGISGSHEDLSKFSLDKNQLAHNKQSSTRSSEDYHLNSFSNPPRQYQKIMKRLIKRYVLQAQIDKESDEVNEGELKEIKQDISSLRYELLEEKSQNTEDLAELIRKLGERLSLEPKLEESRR

[10] = biological target: Short transient receptor potential channel 6 (Mus musculus) (UniProt Q61143); experiment: TRPC6 opening by TRPC4 activator hits – cell-based, HEK293, membrane potential dye, duplicate, selectivity assay for TRPC4 activator project, confirmation (AID 434950;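 active means membrane potential signal rise above negative control mean plus 3 SD in both duplicates, also active in the earlier TRPC4 screen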); details: HEK293 TRPC6, membrane potential fluorescence, at 10 µM; activation: hits give high values; outcome: activation
[11] = biological target: Short transient receptor potential channel 6 (Mus musculus) (UniProt Q61143); experiment: positive modulators of mouse TRPC6 channel – HEK293 cells, membrane potential dye, duplicate, selectivity assay for TRPC4 potentiator project, confirmation (AID 434952;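 active means compound raising the membrane signal above positive-control mean plus 3 SD in both repeats, and a primary screen hit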); details: HEK293 TRPC6, membrane potential dye fluorescence, at 10 µM, maximal acetylcholine added after compound; hits give high values
[12] = biological target: Short transient receptor potential channel 4 (Mus musculus) (UniProt Q9QUQ5); experiment: calcium flux activators in TRPC4/5HT1a cells, counter-screen for TRPC4 activator project, cell-based, second counter screen, HEK293 TRPC4/5HT1a, Fluo-4 (AID 434977;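 active means calcium signal rise above buffer-control mean plus 5 SD in both duplicates, and also a hit in the primary screen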); details: Fluo-4 calcium flux, at 10 µM; hits give high values
[13] = serotonin-gated TRPC4 signal block – cell-based, second counter screen, HEK293 TRPC4/5HT1a, Fluo-4, counter-screen for TRPC4 inhibitor project, confirmation (AID 434978;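 active means primary screen active whose calcium signal fell more than 3 SD beyond the full-serotonin control mean in both duplicate plates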;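 on outcome: serotonin given first at submaximal then at maximal dose after compound preincubation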); details: Fluo-4 calcium flux, at 10 µM, serotonin added to trigger calcium flux; hits give high values
[14] = test system: TRPC4 (mouse), co-expressed with 5HT1a in HEK293; experiment: enhancement of serotonin-evoked TRPC4 response – cell-based, second counter screen, HEK293 TRPC4/5HT1a, Fluo-4, counter-screen for TRPC4 potentiator project, confirmation (AID 434979;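 active means signal rise over 3 SD above mean of control wells given weak agonist, in both repeats and first screen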); details: Fluo-4 calcium flux, at 10 µM, serotonin added at its EC20 dose; hits give high values
[15] = nonspecific calcium rise without TRPC4 – cell-based, HEK293 mu-opioid receptor line, counter-screen for TRPC4 activator project, confirmation (AID 449723;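 active means hit in primary screen, with calcium signal over 5 SD above buffer well mean in both duplicates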;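 further: counter screen cells carry the mu-opioid receptor alone and lack TRPC4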); details: HEK293 mu-opioid cells, Fluo-4 calcium fluorescence, at 10 µM; hits give high values
[16] = nonspecific potentiation of DAMGO calcium response – cell-based, HEK293 mu-opioid receptor line, counter-screen for TRPC4 allosteric potentiator project, confirmation (AID 449724;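 active means calcium signal rise more than 3 SD above the low-dose agonist control mean, in both duplicate plates and the primary screen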); details: HEK293 mu-opioid receptor cells, Fluo-4 calcium flux, at 10 µM, compound added before EC20 DAMGO stimulus; hits give high values

| Compound | outcome [1] | outcome [2] | outcome [3] | outcome [4] | inhibition [5] | outcome [6] | outcome [7] | outcome [8] | outcome [9] | outcome [10] | outcome [11] | outcome [12] | outcome [13] | outcome [14] | outcome [15] | outcome [16] | inhibition [6] | inhibition [9] | inhibition [13] |
| --- | --- | --- | --- | --- | --- | --- | --- | --- | --- | --- | --- | --- | --- | --- | --- | --- | --- | --- | --- |
| COc1cccc(C(CNC(=O)C(c2ccccc2)c2ccccc2)N(C)C)c1 (centres undefined) | inactive | inactive | inactive | inactive | 89% (active) | inactive | inactive | inactive | inactive | inactive | inactive | inactive | inactive | inactive | inactive | inactive | – | – | – |
| Cc1ccc2nc(C)c3c(c2c1)N(c1ccc(F)cc1)CC3 | inactive | inactive | inactive | inactive | 90% (active) | – | inactive | inactive | – | inactive | inactive | inactive | – | inactive | inactive | inactive | 71% (active) | 25% (active) | 33.8% (active) |
| CN(C)CCN1C(=O)C2C(C(=O)Nc3cc(Cl)cc(Cl)c3)C3C=CC2(O3)C1C(=O)NC1CCCCC1 (centres undefined) | inactive | inactive | inactive | inactive | 71% (active) | inactive | inactive | inactive | inactive | inactive | inactive | inactive | inactive | inactive | inactive | inactive | – | – | – |
| Cc1c(CCOC(=O)c2ccc([N+](=O)[O-])cc2)sc[n+]1CC(=O)c1ccccc1 | inactive | inactive | inactive | inactive | 92% (active) | inactive | inactive | inactive | inactive | inactive | inactive | inactive | – | inactive | inactive | inactive | – | – | 42.9% (active) |
| O=C(Nc1ccc(F)cc1)N1CCN2C(=O)c3ccccc3C12c1ccccc1 (centres undefined) | inactive | inactive | inactive | inactive | 68% (active) | inactive | inactive | inactive | inactive | inactive | inactive | inactive | inactive | inactive | inactive | inactive | – | – | – |
| CCCCn1c(NCc2ccc(N(C)C)cc2)nc2ccccc21 | inactive | inactive | inactive | inactive | 93% (active) | – | inactive | inactive | – | inactive | inactive | inactive | – | inactive | inactive | inactive | 50% (active) | 51.5% (active) | 24.4% (active) |
| Cc1ccc(C)c2nc3sc(C(=O)O)cc3cc12 | inactive | inactive | inactive | inactive | 83% (active) | inactive | inactive | inactive | inactive | inactive | inactive | inactive | – | inactive | inactive | inactive | – | – | 30.9% (active) |
| CC(=O)C1=C(O)C(=O)N(Cc2ccccc2)C1c1ccc([N+](=O)[O-])cc1 (centres undefined) | inactive | inactive | inactive | inactive | 95% (active) | – | inactive | inactive | inactive | inactive | inactive | inactive | – | inactive | inactive | inactive | 61% (active) | – | 34.5% (active) |
| CCCCN=C(Nc1ccc(Cl)cc1)c1cccnc1 | inactive | inactive | inactive | inactive | 82% (active) | – | inactive | inactive | inactive | inactive | inactive | inactive | inactive | inactive | inactive | inactive | 54% (active) | – | – |
| CC(=O)Nc1cccc(C(=O)NCC2(N3CCCCC3)CCCCC2)c1 | inactive | inactive | inactive | inactive | 89% (active) | inactive | inactive | inactive | inactive | inactive | inactive | inactive | inactive | inactive | inactive | inactive | – | – | – |
| O=C(C1CCN(CC2CC=CCC2)CC1)N(CCc1ccccc1)Cc1ccccc1 (centres undefined) | inactive | inactive | inactive | inactive | 53% (active) | inactive | inactive | inactive | – | inactive | inactive | inactive | – | inactive | inactive | inactive | – | 32.5% (active) | 40.1% (active) |
| COc1ccc2c(C)cc(N3CCCCCC3)nc2c1 | inactive | inactive | inactive | inactive | 96% (active) | – | inactive | inactive | – | inactive | inactive | inactive | – | inactive | inactive | inactive | 63% (active) | 33.5% (active) | 20.8% (active) |
| Cc1ccc(C(C(=O)NC(C)(C)C)N(C(=O)CCC(=O)Nc2ccccn2)c2ccccc2F)cc1 (centres undefined) | inactive | inactive | inactive | inactive | 61% (active) | inactive | inactive | inactive | inactive | inactive | inactive | inactive | – | inactive | inactive | inactive | – | – | 28.9% (active) |
| CCOc1cccc(CNCCO)c1OCc1ccc(Cl)cc1 | inactive | inactive | inactive | inactive | 92% (active) | inactive | inactive | inactive | inactive | inactive | inactive | inactive | – | inactive | inactive | inactive | – | – | 26.5% (active) |
